From PubChem BioAssay (NCI)
Compounds without any hit were thinned out: in the full panel of roughly 83,000, 20% have a hit.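 Each cell line was grown in a 96-well plate and treated with one concentration of compound for 48 hours. Values below 10 were considered active.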 Active and inactive are the calls of the source.

Legend:
Assay in all cases: NCI-60 one-dose screen, 48 h (100 = growth as untreated, 0 = no growth, -100 = all killed)
Settings in all cases: 10 µM unless noted
SR leukemia = tested on: SR leukemia
RPMI-8226 leukemia = tested on: RPMI-8226 leukemia
OVCAR-8 ovarian = tested on: OVCAR-8 ovarian
OVCAR-5 ovarian = tested on: OVCAR-5 ovarian
OVCAR-4 ovarian = tested on: OVCAR-4 ovarian
SK-OV-3 ovarian = tested on: SK-OV-3 ovarian
IGROV1 ovarian = tested on: IGROV1 ovarian
OVCAR-3 ovarian = tested on: OVCAR-3 ovarian
HS 578T breast = tested on: HS 578T breast
NCI/ADR-RES ovarian = tested on: NCI/ADR-RES ovarian

Measured: growth

CC/C(=C(/CC)c1ccc(O)cc1)c1ccc(O)cc1
inactive: SR leukemia 21.1% | RPMI-8226 leukemia 61.7% | OVCAR-8 ovarian 80.1% | OVCAR-5 ovarian 89.4% | OVCAR-4 ovarian 76.8% | SK-OV-3 ovarian 38.4% | IGROV1 ovarian 82.4% | OVCAR-3 ovarian 62.1% | HS 578T breast 63% | NCI/ADR-RES ovarian 40.8%

Cc1nc(Sc2nc3ccc([N+](=O)[O-])cc3s2)sc1C
active: SR leukemia -13.2% | RPMI-8226 leukemia 2.79% | OVCAR-3 ovarian -2.8%
inactive: OVCAR-8 ovarian 19.5% | OVCAR-5 ovarian 34.8% | OVCAR-4 ovarian 36.4% | SK-OV-3 ovarian 39.4% | IGROV1 ovarian 32% | HS 578T breast 50% | NCI/ADR-RES ovarian 16.7%

COc1cc2c(c(OC)c1OC)-c1ccc(NCc3ccccc3)c(=O)cc1[C@@H](NC(C)=O)CC2
active: SR leukemia 2.36% | RPMI-8226 leukemia 8.4% | SK-OV-3 ovarian -6.57% | IGROV1 ovarian -15.6% | OVCAR-3 ovarian -39.2%
inactive: OVCAR-8 ovarian 14.5% | OVCAR-5 ovarian 41.8% | OVCAR-4 ovarian 29.6% | HS 578T breast 17.3% | NCI/ADR-RES ovarian 66.4%

CN(Cc1ccccc1)c1ccc(SC#N)cc1
active: SR leukemia -6.68%
inactive: RPMI-8226 leukemia 74.8% | OVCAR-8 ovarian 85% | OVCAR-5 ovarian 106% | OVCAR-4 ovarian 68.9% | SK-OV-3 ovarian 112% | IGROV1 ovarian 98.8% | OVCAR-3 ovarian 71.4% | HS 578T breast 89.7% | NCI/ADR-RES ovarian 86.7%

CCCCCCCCCCCC1N=C(N)N=C(N)N1c1cccc(Br)c1 (stereo not given)
active: SR leukemia -29.2% | RPMI-8226 leukemia -40% | OVCAR-8 ovarian -14.6% | OVCAR-5 ovarian -32.8% | IGROV1 ovarian -30.2% | OVCAR-3 ovarian -28.6%
inactive: OVCAR-4 ovarian 55.4% | SK-OV-3 ovarian 32.6% | HS 578T breast 18.9% | NCI/ADR-RES ovarian 105%

O=C(NNc1ccccc1)OCc1ccccc1
inactive: SR leukemia 47.1% | RPMI-8226 leukemia 64.2% | OVCAR-8 ovarian 61.4% | OVCAR-5 ovarian 53.1% | OVCAR-4 ovarian 112% | SK-OV-3 ovarian 105% | IGROV1 ovarian 58.7% | OVCAR-3 ovarian 91.4% | HS 578T breast 91.8% | NCI/ADR-RES ovarian 55.2%
